Spn DPM-DC inh: S. pneumoniae DPM-DC inhibition; purified DPM-DC, PK/LDH coupled NADH fluorescence; actives 0.49% (n = 65,000); calls only at 10 µM;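 active = the 320 compounds with the highest percent inhibition in the single-dose primary screen, excluding strongly autofluorescent ones, cut at about 32% in these data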;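 note: kinetic rate of NADH fluorescence loss reporting ADP formed by the decarboxylase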
Spn PMK inh: blocks S. pneumoniae phosphomevalonate kinase | purified PMK, PK/LDH-coupled NADH absorbance 340 nm | inhibition, % at 10 µM | actives 0.49% (n = 65,000);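 active = top-ranked compounds by inhibition in the single 10 µM screen, taking a fixed number of the strongest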;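 note: 0% = full reaction with DMSO carrier and 100% = background rate without enzyme reaction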
NADH coupling: blocks coupling enzymes of NAD/NADH assays | IC50, µM (titrated, usually from 10 µM), inactives show top-dose inhibition | actives 0.02% (n = 65,000) | AID 774 | coupled PK/LDH NADH assays, four targets;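 active = single-dose screening hits from any of four coupled enzyme assays that gave an IC50 when retested across doses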;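 note: the DPM-DC format reads NADH fluorescence rather than 340 nm absorbance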
Autofluor 339: intrinsic fluorescence of library compounds, ex339/em460 – biochemical, MLSMR library, data from DPM-DC assay, artefact control, profiling panel; compound autofluorescence, ex339/em460 nm, NADH buffer; active compounds read high; 1 = no-compound wells, NADH background; fluorescence fold increase at 10 µM; actives 5.5% (n = 65,000);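 active = at 10 µM, mean starting fluorescence two-fold or more over control wells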;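 note: signal is the first read of a kinetic run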
Abs 340nm: compound absorbs light at 340 nm | fold change at 10 µM | 65,000 tested, under 10 active | compound absorbance at 340 nm, fold over control;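 active = at 10 µM dose, initial 340 nm absorbance at least 2 fold that of control wells; inactive = change under 2 fold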;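 note: initial absorbance extrapolated from kinetic A340 decline of NADH oxidation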
Spn MK inh: inhibitors of Streptococcus pneumoniae mevalonate kinase; purified MK, PK/LDH-coupled NADH absorbance 340 nm; inhibition, % at 10 µM; actives 0.48% (n = 65,000);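 active = ranked among the strongest by inhibition in the single 10 µM screen, a fixed top-ranked set picked for dose follow-up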
* hit, by the source's call; i = inactive; . = not tested or not shown; + = active, no number. Most compounds without a hit are left out; they make up all but 6.8% or so of the library.

SMILES | Spn DPM-DC inh | Spn PMK inh | NADH coupling | Autofluor 339 | Abs 340nm | Spn MK inh
COC(=O)Cc1c(C)c2ccc(OC(=O)c3ccco3)cc2oc1=O | . | 3 | 9% | 2.1* | 1.1 | 14
NC(=O)c1cc2ccc(O)cc2oc1=Nc1ccccc1 | i | 8 | 9% | 1.9 | 1.1 | 7
c1coc(-c2nnc(SCc3nc4ccccc4[nH]3)o2)c1 | i | 0 | 3% | 1.1 | 1 | 8
CCOC(=O)N1CCN(C(=O)CN(c2cc(Cl)ccc2OC)S(=O)(=O)c2ccccc2)CC1 | i | 13 | 7% | 1.1 | 1 | 8
CN1C(=O)c2ccccc2C(C(=O)O)C1c1cccc(F)c1 (centres undefined) | i | 16 | 5% | 1 | 1 | 0
Cc1ccc(OCCSc2nnc(-c3ccncc3)n2C)cc1 | i | 11 | 4% | 1.1 | 1 | 0
CCN(CC)CCNC(=O)c1ccc(CS(=O)(=O)c2ccc(Br)cc2)o1 | i | 3 | 2% | 1.1 | 0.99 | 0
CCCCN(CC)CCCNC(=O)c1cc2c(=O)n(C)c3ccccc3c2n1C | i | 8 | 4% | 1.5 | 0.98 | 10
Cc1ccc(-c2nc3cc(C)ccc3o2)cc1 | i | 0 | 4% | 0.87 | 1.1 | 1
O=S(=O)(Cc1ccccc1)N1CCN(Cc2ccc3c(c2)OCO3)CC1 | i | 0 | 1% | 1.1 | 1.1 | 4
Cc1cc(C)n(CCc2nc3c4ccccc4nc(SCc4ccc(C#N)cc4)n3n2)n1 | i | 10 | 4% | 1.1 | 1 | 2
CN(C)C(CNC(=O)NC1CCCCC1)c1cccnc1 (centres undefined) | i | 10 | 5% | 1.1 | 1 | 4
CCCCC(=O)Nc1cccc2c1C(=O)N(c1ccccc1)C2=O | i | 0 | 3% | 1.1 | 1 | 9
O=C(CSc1nc2ccccc2[nH]1)N1CCCCC1 | i | 6 | 2% | 1 | 1 | 6
CCOC(=O)c1[nH]c2ccc(OC)cc2c1NC(=O)CN1CCN(c2ccccn2)CC1 | + | 41 | 25% | 2 | 1 | 0
COC(=O)/C=c1\sc2ncnn2c1=O | i | 2 | 1% | 1 | 1 | 1
COC(=O)Cc1c(C)c2ccc(OCC(C)=O)c(C)c2oc1=O | . | 8 | 7% | 3.8* | 1.1 | 6
O=c1[nH]c2cc3c(cc2cc1CN(CC1CCCO1)S(=O)(=O)c1ccccc1)OCCO3 (centres undefined) | . | 0 | 4% | 3.8* | 1.1 | 7
COc1ccc(CN2C(=O)c3ccccc3C2C(=O)NCC2CCCO2)c(OC)c1 (centres undefined) | i | 20 | 7% | 1.1 | 0.99 | 0
Cc1cc2n(n1)C(c1ccsc1)Nc1ccccc1-2 (centres undefined) | i | 5 | 9% | 2.4* | 1 | 0
Cc1cccn2c(N)c(-c3ccccc3)nc12 | . | 12 | 6% | 2.1* | 1.1 | 0
Cc1ccc(NC(=O)C2CCN(S(=O)(=O)c3c(C)n[nH]c3C)CC2)nc1 | i | 17 | 6% | 1.1 | 0.97 | 0
Cc1cc(C)c2cc(C#N)c(NCCCNC(=O)CCC(=O)O)nc2c1 | . | 10 | 6% | 3.7* | 1 | 2
Cc1ccc2[nH]c(=O)c(CN(CCN3CCOCC3)C(=O)Nc3ccc(F)cc3)cc2c1 | i | 8 | 6% | 1.2 | 1 | 10
CCC(=O)N(Cc1ccc(S(N)(=O)=O)cc1)C1CC(=O)N(c2ccc(OC)cc2)C1=O (centres undefined) | i | 0 | 0% | 1.1 | 1 | 1
SMILES | Spn DPM-DC inh | Spn PMK inh | NADH coupling | Autofluor 339 | Abs 340nm | Spn MK inh
COc1ccc2nc(S(=O)Cc3ncc(C)c(OC)c3C)[nH]c2c1 (centres undefined) | i | 1 | 8% | 1.8 | 0.99 | 9
COC(=O)c1cc(OC)c(OC)cc1NC(=O)c1c(-c2ccccc2Cl)noc1C | i | 0 | 2% | 1.2 | 1.1 | 7
CC1CCN(CCCNC(=O)c2n[nH]c(=O)c3ccccc23)CC1 | i | 0 | 1% | 1.1 | 1.1 | 2
CCOC(=O)c1ccc(NC(=O)NC2CC3CCC(C2)N3Cc2nnnn2C(C)(C)C)cc1 (centres undefined) | i | 17 | 11% | 1 | 0.97 | 8
O=C(Nc1ccc(N2CCOCC2)c(Cl)c1)c1ncn[nH]1 | i | 11 | 6% | 1.1 | 1 | 6
O=C(c1noc2c1CCCC2)N1CCCCC1 | + | 8 | 19% | 0.67 | 0.99 | 10
COCCn1cc(C(=O)NCCCN2CCC(C)CC2)c2c3ccccc3n(C)c2c1=O | + | 15 | 8% | 2.5* | 1 | 0
CN1CCN(c2cc3c(c4c2[nH]c2ccccc24)C(=O)CC(C)(C)C3)CC1 | . | 9 | 7% | 2.1* | 1.1 | 5
CCCc1nc2oc3c(NCC4CCCO4)ncnc3c2c2c1COC(C)(C)C2 (centres undefined) | i | 3 | 11% | 3.2* | 1 | 7
Cc1cc(C)n(C(=O)C23CC4CC(CC(C4)C2)C3)n1 | i | 1 | 1% | 1.1 | 0.98 | 5
CCOC(=O)C1CCCN(C(=O)CSc2nccn2C)C1 (centres undefined) | i | 0 | 0% | 0.99 | 1 | 0
CC(C)NC(=O)CSc1nnc(-c2ccc(S(=O)(=O)N3CCCC3)cc2)n1CC1CCCO1 (centres undefined) | i | 11 | 19% | 1.1 | 0.98 | 45*
O=C(CSc1cccc2cccnc12)NCc1ccco1 | . | 9 | 5% | 4.9* | 1.1 | 0
CCCc1cc(-c2[nH]ncc2-c2ccc(C(=O)OCC)o2)c(O)cc1O | i | 4 | 4% | 2.2* | 1 | 3
COc1cc(CNc2ccc(N3CCOCC3)c(C(=O)O)c2)ccc1OCC(N)=O | + | 2 | 7% | 2.3* | 0.99 | 6
O=C1NC(c2ccc3c(c2)OCO3)Nc2ccccc21 (centres undefined) | . | 11 | 9% | 4.8* | 0.99 | 6
Cc1nc2c(ccc3nc(NC(=O)c4ccc5c(c4)OCCO5)sc32)s1 | i | 13 | 12% | 2.4* | 1 | 11
Cn1c(=O)cc(SCC(=O)N2CCCC2)c2ccccc21 | i | 7 | 4% | 1.4 | 1 | 6
CCOc1ccc(Cn2c(O)cc(=O)[nH]c2=O)cc1 | i | 9 | 3% | 1.1 | 1 | 0
CCCCc1nc(NCC2CCCO2)c(C#N)c2c1COC(C)(C)C2 (centres undefined) | . | 5 | 5% | 2.4* | 1 | 4
COC(=O)c1[nH]c2cccc(OC)c2c1NC(=O)CCN1CCN(c2cccc(Cl)c2)CC1 | i | 13 | 12% | 2.6* | 1 | 9
CCCCCNC(=O)c1ccc2c(=O)n(CC3CCCO3)c(=O)[nH]c2c1 (centres undefined) | i | 2 | 1% | 2* | 1.1 | 0
Cc1ccc2cc(CN(CC(C)C)C(=O)C3CCCO3)c(=O)[nH]c2c1 (centres undefined) | i | 3 | 3% | 1.2 | 1 | 3
COCCCn1c(-c2ccccc2)nc2ccccc2c1=O | i | 0 | 1% | 1.1 | 1 | 2
